Assay results: PubChem BioAssay (NCI)
The panel holds about 83,000 compounds, 20% with a hit somewhere; the sample as a whole holds those more often.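 Note: values are percent growth. 100 is the growth of untreated cells, values between 100 and 0 indicate rising inhibition; between -100 and 0 indicates cell death.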 Unmarked numbers belong to inactive results. The source made the active and inactive calls. The calls were made as follows: active = growth percent below 10; inactive = the rest.

Columns and labels:
Assay in all cases: NCI-60 one-dose screen, 48 h (100 = growth as untreated, 0 = no growth, -100 = all killed)
Settings in all cases: 10 µM unless noted
[1] = tested on: DU-145 prostate
[2] = tested on: K-562 leukemia
[3] = tested on: MALME-3M melanoma
[4] = tested on: MDA-MB-231 breast
[5] = tested on: RXF 393 renal
[6] = tested on: SF-268 CNS
[7] = tested on: SF-295 CNS
[8] = tested on: SF-539 CNS
[9] = tested on: UACC-257 melanoma
[10] = tested on: M14 melanoma
[11] = tested on: HCT-15 colon
[12] = tested on: HT29 colon
[13] = tested on: SNB-75 CNS
[14] = tested on: SNB-19 CNS
[15] = tested on: U251 CNS
[16] = tested on: SK-MEL-5 melanoma
[17] = tested on: UACC-62 melanoma
[18] = tested on: LOX IMVI melanoma
[19] = tested on: SK-MEL-28 melanoma
[20] = tested on: PC-3 prostate

SMILES | growth [1] | growth [2] | growth [3] | growth [4] | growth [5] | growth [6] [%] | growth [7] | growth [8] | growth [9] [%] | growth [10] | growth [11] | growth [12] | growth [13] | growth [14] [%] | growth [15] | growth [16] | growth [17] | growth [18] | growth [19] | growth [20] [%]
O=C(CSc1nc2sc3c(c2c(=O)n1Cc1ccccc1)CCCC3)N1CCN(c2ccccc2)CC1 | 103% | 99.4% | 109% | 101% | 105% | 93.9 | 101% | 103% | 85.7 | 97.2% | 94.8% | 90.2% | 79.4% | 110 | 90.8% | 98.5% | 96% | 97% | 106% | 
COc1cc2nc(-c3ccc(C(F)(F)F)cc3)cc(OCCCN3CCCCC3)c2cc1OC | 45.3% | 12.8% | 39.9% | 27.7% | 26.9% | 50.6 | -46.8% (active) | 46.1% | 10.1 | -19.2% (active) | 9.99% (active) | 15.8% | -10.6% (active) | 62.5 |  | 15.5% | -34.7% (active) | -28.5% (active) | 51.4% | 43.2
CCCCOc1ccc(/C=N/Nc2cc(C)nc3ccc(Cl)cc23)cc1 | 3.96% (active) | -21.7% (active) | -77% (active) | -49.5% (active) | -84.2% (active) | 64.9 | -83.6% (active) | -80.5% (active) | 84.1 | -25.2% (active) | -80.3% (active) | -49.8% (active) | 17% | 20.7 | -82.1% (active) |  | 77.8% | -94.7% (active) | -89.5% (active) | 20.6
O=C(N=Nc1c(O)[nH]c2ccc(F)cc12)c1cc2ccccc2[nH]1 | 95.9% | 91.7% | 99.8% | 95.1% | 104% | 88.3 | 100% | 99.8% | 106 | 94.9% | 96% | 109% | 99.6% | 97.7 | 94.7% |  | 96.1% | 97.3% | 110% | 103
NC(=O)c1cccc(-n2ccc3cc(NC(=O)Nc4cc(C(F)(F)F)cc(C(F)(F)F)c4)ccc32)n1 | 50.7% | 33.4% | 43.1% | 65.5% | 7.56% (active) | 38.5 | 18.5% | 52.2% | 72.2 | 51% | 37.1% | 52.6% | 41% | 42 |  | 69% | 52.9% | 50.9% | 69.3% | 32.4
COc1cccc(-c2nc3occn3c2-c2ccnc(NCCCNS(=O)(=O)c3cccc(F)c3)n2)c1 | 93.8% | 69% | 70.2% | 104% | 99.2% | 87 | 94.8% | 106% | 83.8 | 60.9% | 83.4% | 50.7% | 117% | 109 | 111% |  | 45.2% | 86.5% | 89.5% | 79.4
[2H]C1([2H])NC([2H])([2H])C([2H])([2H])N(c2ccc(Nc3ncc4cc(C(=O)N(C)C)n(C5CCCC5)c4n3)nc2)C1([2H])[2H] | 99.7% | 64.6% | 58.4% | 64.9% | 82.4% | 77.4 | 72.7% | 86.5% | 61.1 | 75.2% | 85% | 34% | 65.5% |  | 61.4% | 78.3% | 78.7% | 49.2% | 88.6% | 62.3
N#Cc1ccc(-c2ccc3c(c2)NC(=O)/C3=C\c2ccc[nH]2)cc1 | 106% | 105% | 98% | 45.9% | 67.3% | 96.6 | 95.7% | 101% | 112 | 102% | 58.3% | 103% | 57% |  | 103% | 85.4% | 88.4% | 97.5% | 107% | 84.7
COc1ccc(C2=NN(C(C)=O)C(c3cn(Cc4ccc(Cl)cc4)c4ccccc34)C2)cc1 (stereo not drawn) | 97.4% | 52.6% | 72.2% | 78.7% |  | 79.9 | 85.6% | 82.1% | 81.7 | 99.4% | 81.6% | 90.1% | 79.2% | 76 | 84.5% | 85.6% | 66.6% | 89.3% |  | 59.9
COc1ccccc1/C=C1\COc2ccc(-c3ccccc3)cc2C1=O | 7.94% (active) | 3.54% (active) | 73.7% | 43.8% |  | 22.1 | 22.2% | 30.5% | 56.9 | 17.4% | 22.7% | 5.36% (active) | 42.2% | 69.1 | 17.3% | 27.5% | 40.6% | 18.7% |  | 27.2
Cc1nn(-c2ccccc2)c(N2CCOCC2)c1/C=N/N=c1\sc2ccccc2n1C | 100% | 41.7% | 99.4% | 52.3% | 88.6% | 85 | 89.3% | 84.7% | 87.8 | 87.5% | 39.1% | 66.5% | 99.2% |  | 55.2% | 38.5% | 71.1% | 57.9% | 75.9% | 49
c1ccc(-c2nnc(Nc3ccc4c(c3)OCCO4)o2)c(NCc2ccncc2)c1 | -22% (active) | 12.1% | 53.6% | 15.4% |  | 14.3 | 3.68% (active) | -2.94% (active) | 68.3 | -17.8% (active) | 6.86% (active) | 0.34% (active) | 22.6% | 28.4 | 20.5% | -50% (active) | 20.7% | 23.6% |  | 29.7
CCCN=C(N)c1ccc(NC(=O)c2ccc(C(=O)Nc3ccc(C(N)=NCCC)cc3)cc2)cc1 | 107% | 91% | 88.1% | 96.6% | 96.5% | 95.8 | 90.3% | 92.8% | 101 | 98.4% | 99.7% | 102% | 78.1% |  |  | 27.2% | 90.2% | 108% | 110% | 90.8
CC(C)(C)CC(C)(C)Nc1c(-c2ccc(C(F)(F)F)cc2)nc2cnccn12 | 93% | 65.6% | 103% | 86% |  | 88.8 | 86.3% | 86% | 98.7 | -54.1% (active) | 73.8% | 57.4% | 81.1% | 91.8 | 93% | 90% | 72.9% | 97.6% |  | 68.5
COc1ccc2c(c1)c(CC(=O)NCCOCCOCC(=O)Nc1ccc(OC)c(C(N)=O)c1O)c(C)n2C(=O)c1ccc(Cl)cc1 | 107% | 91.5% | 118% | 92% | 92.9% | 88.9 | 93.8% | 99.9% | 113 | 98.3% | 95.5% | 102% | 89.6% |  | 93.3% | 96.6% | 98.8% | 90% | 119% | 74.6
CCN1C(=O)/C(=c2\sc3n(c2=O)NC2C(N=3)N(CC)C(=O)N2CC)c2ccccc21 (stereo not drawn) | 17.8% | 10.2% | 36.7% | 19.9% |  | 63.9 | 16.4% | -18.6% (active) | 82.5 | 38% | 33.7% | 12.9% | 7.11% (active) | 50.8 | 33.4% | 30.9% | 43.9% | 55.4% |  | 29.6
